ST2 inh = IL1RL1 inhibition; AID 1259354; inhibition, % for hits at 17 µM; AlphaLISA ST2-Fc/biotin-IL-33 interaction, 1 h; actives 2.3% (n = 78,000); Q01638; in the data active = inhibition above about 30%
Target sequence (Q01638 whole entry, looked up): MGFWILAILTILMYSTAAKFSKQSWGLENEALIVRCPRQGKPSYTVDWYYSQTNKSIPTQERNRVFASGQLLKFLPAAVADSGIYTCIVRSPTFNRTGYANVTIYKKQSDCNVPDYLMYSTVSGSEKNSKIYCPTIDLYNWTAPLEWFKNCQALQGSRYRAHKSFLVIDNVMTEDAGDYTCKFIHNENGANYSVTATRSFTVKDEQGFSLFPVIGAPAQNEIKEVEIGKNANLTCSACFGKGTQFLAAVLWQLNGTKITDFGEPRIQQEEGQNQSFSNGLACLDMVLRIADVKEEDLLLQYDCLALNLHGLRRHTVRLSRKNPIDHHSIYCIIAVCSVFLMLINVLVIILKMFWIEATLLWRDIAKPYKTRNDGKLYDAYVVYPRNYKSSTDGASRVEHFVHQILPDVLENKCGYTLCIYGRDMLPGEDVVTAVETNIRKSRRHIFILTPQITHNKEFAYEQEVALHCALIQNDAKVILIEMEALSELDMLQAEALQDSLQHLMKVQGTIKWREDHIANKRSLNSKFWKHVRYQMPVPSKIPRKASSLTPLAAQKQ
Each line names hits and unclear results; the compound was inactive in the other large screens; ! = not active in a repeat. The full list was thinned out, with hits kept by preference.

CC1CCC(NC(=O)C(NC(=O)C2CCC(C)CC2)C(C)C)CC1 (stereo not given)	none
O=C(O)CC(NC(=O)C(F)(F)F)c1ccccc1 (stereo not given)	none
C=CCc1c(C)nc2nc(SCC(=O)Nc3cccc(Cl)c3C)nn2c1C	none
COCc1ccc(C(=O)NCc2ccc3c(c2)n(C)c(=O)n3C)o1	none
CC(C)NC(=O)CCS(=O)(=O)c1cccc2nonc12	none
O=C(NC1CCCCC1)c1ccc(Cl)cc1	none
COc1ccc(-n2ccnc2CN2CCCC(N(C)CCc3ccccc3)C2)cc1 (stereo not given)	none
O=C(CCC1CCN(C(=O)C2CC=CCC2)CC1)NCc1cccnc1 (stereo not given)	none
Cc1csc(=Nc2ccccc2)n1CC(O)c1ccc([N+](=O)[O-])cc1 (stereo not given)	ST2 inh 39%
CCOCCCn1c(=N)c(C(N)=O)cc2c(=O)n3ccccc3nc21	none
CCSC1=N/C(=C\c2cc3c(cc2Cl)OCO3)C(=O)S1	none
COc1ccc(/C=C2\N=C(c3cccc(C)c3)OC2=O)c(OC)c1OC	ST2 inh 48%
CC1(C2CCC(=O)O2)CC(=O)c2c(O)cc(CO)cc2O1 (stereo not given)	ST2 inh 30.0%
C=CCOc1ccc(/C=c2\sc3nc(-c4ccc(C)cc4)nn3c2=O)cc1	none
COc1ccc(/C=C/c2nc(-c3ccccc3O)n(-c3ccccc3)n2)cc1OC	ST2 inh 36.0%
CC(=O)N1CCCn2nc(C(=O)NC(C)(C)CNc3cccc(Cl)c3)cc2C1	none
COc1ccccc1NC(=O)N1C[C@@H]2C[C@H](C1)c1ccc(-c3ccc(NC(C)=O)cc3)c(=O)n1C2	none
Cc1ccc(C)c(NS(=O)(=O)c2cccc3c2C(=O)c2ccccc2C3=O)c1	ST2 inh 54%
C=C(C)CN(CC)Cc1ccc(-c2ccccc2[N+](=O)[O-])o1	ST2 inh 33%
C=C(C)CN(CC)Cc1cc(OC)c(OC)c(OC)c1	none
COc1ccc(OC)c(CNc2ccc3c(c2)ncn3C)c1	ST2 inh 36%!
COC(=O)c1ccc(-c2noc(CN(C)CC3Cc4ccccc4O3)n2)cc1 (stereo not given)	none
COc1ccccc1Cc1noc(-c2ccc([N+](=O)[O-])cc2)n1	ST2 inh 47%
O=C(c1ccc(Cl)cc1)N1CCN(c2ccc([N+](=O)[O-])c3ncccc23)CC1	none
COc1cc(NS(=O)(=O)c2ccc(Cl)cc2)c(OC)cc1NC(=O)c1ccccc1	none
O=C(Nc1cccc(NC(=O)c2ccco2)c1)c1cccc(Br)c1	ST2 inh 53%
COc1cc(-c2cc(=O)c3ccccc3o2)ccc1O	none
Cc1cc(I)ccc1N1C(=O)CC(Sc2ncccc2C(=O)O)C1=O (stereo not given)	none
COCc1cc(CC2(NCc3cc4ccccc4o3)COC2)no1	none
Nc1ccc(-c2c3ccccc3nc3cc(N)ccc23)cc1	ST2 inh 61%
O=C(O)c1ccc2c(c1)C(=O)N(c1cccc(Cl)c1)C2=O	none
O=C1C2C3C=CC(C3)C2C(=O)N1c1cc(Cl)ccc1O (stereo not given)	none
O=C(CN1C(=O)CCc2cc(S(=O)(=O)N3CCCC3)ccc21)Nc1ccccn1	none
CN1CCN(C(=O)CC[C@@H]2CNC(=O)[C@@H]3C[C@H](NC(=O)Nc4cccc(Cl)c4)CN23)CC1	none
Cn1c(=N)n(CC(=O)NC2C3CC4CC(C3)CC2C4)c2ccccc21 (stereo not given)	none
CCn1c(C2CCN(C3CCN(c4ccccc4)CC3)CC2)nn(C)c1=O	none
Cc1cc(C)n2c(-c3ccccc3C)nnc2n1	none
COCCSc1ncc(-c2cccc(F)c2)c(C2CCN(C(=O)c3ccc[n+]([O-])c3)CC2)n1	none
CCN(CC)S(=O)(=O)c1ccc(C)cc1	none
COc1ccc(CNc2ncnc(NCc3ccc(OC)cc3)c2[N+](=O)[O-])cc1	none
COc1ccc(C2=NN(S(=O)(=O)c3ccccc3)C(c3ccc(Br)cc3)C2)cc1 (stereo not given)	none
O=C(NCc1ccccc1)/C(=C/c1ccc2c(c1)OCO2)NC(=O)c1ccccc1Cl	none
COc1ccc(N=Cc2c(O)c([N+](=O)[O-])cc3oc4c(c23)CCCC4)cc1	none
COc1cc(N2CCC(Cn3cc(CO)nn3)CC2)ncn1	ST2 inh 65%
CCN1CCN(c2ncnc3c2cnn3-c2ccc(OC)cc2)CC1	none
O=C(Nc1c(C(=O)Nc2cccc(F)c2)oc2ccccc12)c1ccco1	none
O=C(c1onc2ccccc12)N1CC[C@@H](c2ccc3c(c2)OCO3)[C@H](O)C1	none
Cc1ccc(S(=O)(=O)N2CCC(n3c(C)nc4cccnc43)CC2)cc1C	none
CC1=C(C#N)C(=O)NC(=O)/C1=C\c1ccc(-c2cccc([N+](=O)[O-])c2)o1	ST2 inh 30%
O=C(O)c1ccccc1C(=O)n1cnc2ccccc21	none
CCc1nnc(NC(=O)CSC2=NC(=O)C(c3ccccc3)C(=O)N2)s1 (stereo not given)	none
COc1ccc(N2CCN(C(=O)c3sc4nc(C)nc(N5CCOCC5)c4c3C)CC2)cc1	none
C=CCn1c(-c2ccccc2)csc1=Nc1cccc([N+](=O)[O-])c1	ST2 inh 59%
Cc1nnc([C@H]2CCN(Cc3ccccc3F)C2)o1	none
Cc1cccc(C)c1N(CC(=O)N1CCN(c2ccc(F)cc2)CC1)S(C)(=O)=O	none
